Screening results (PubChem BioAssay)
GLP1R ag: agonists of human GLP-1 receptor | P43220 | AID 624172 | HEK293 GLP-1R CRE-luciferase, luminescence, 4-6 h; cells express a hypersensitive GLP-1R form | Potency, µM (top dose mostly 45.6 µM), for the others: at the top dose activation, hits mostly activators | actives 0.007% (n = 380,000); further: % of control where 0% means no effect
Target sequence (P43220 whole entry, looked up): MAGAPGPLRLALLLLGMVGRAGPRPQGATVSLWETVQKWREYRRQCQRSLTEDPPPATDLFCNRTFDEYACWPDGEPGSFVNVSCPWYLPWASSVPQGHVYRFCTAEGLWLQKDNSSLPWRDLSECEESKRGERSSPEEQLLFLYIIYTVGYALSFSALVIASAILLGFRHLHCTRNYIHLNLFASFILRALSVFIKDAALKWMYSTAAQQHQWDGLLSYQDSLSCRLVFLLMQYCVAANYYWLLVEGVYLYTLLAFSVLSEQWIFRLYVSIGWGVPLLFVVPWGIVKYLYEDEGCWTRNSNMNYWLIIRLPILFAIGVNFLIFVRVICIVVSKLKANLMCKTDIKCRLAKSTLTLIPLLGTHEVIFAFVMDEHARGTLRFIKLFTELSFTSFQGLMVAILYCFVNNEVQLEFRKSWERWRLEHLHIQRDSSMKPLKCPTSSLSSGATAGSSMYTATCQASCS
GLP-1R inv ag: acts as inverse agonist at human GLP-1 receptor; P43220; HEK293 GLP-1R CRE-luciferase, luminescence, 24 h; GLP-1R form is constitutively active; Potency, µM (series often up to 38.3 µM), inactives show at the top dose activity change, negative = inhibition, most hits filed as inhibitors; actives 1.6% (n = 410,000); AID 624417; further: on the % scale 0 is the no-effect control and ±100 the full control effect; nearly all actives have a fitted effect of over 55% in size
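HEK293 cells stably co-expressing a cAMP-responsive luciferase reporter and constitutively active GLP-1R were seeded, incubated 12 h, then exposed to compounds for 24 h at 37 C. Luminescence was read 12 min after detection reagent; inverse agonists lower signal.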
GLP1R cytotox: cytotoxic in the GLP-1 receptor inverse agonist counter-screen; actives 0.13% (n = 410,000); HEK293 cAMP-luciferase reporter cells, luminescence, 24 h; Potency, µM (doses to about 38.3 µM), without a hit: top-dose activity change, negative = inhibition, usual class: inhibitors; AID 624418;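 further: loss of luciferase light is scored as toxicity; on the % scale 0 is the no-effect control and ±100 the full control effect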
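Step one: seed cells (200 cells/uL, DMEM with 10% Nu serum, 1% pen-strep). Step two: 12-hour incubation at 37 deg C. Step three: pin 23 nL compound, incubate 24 hr. Step four: add luciferase reagent, read luminescence 12 min later.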
The depositor's hits bear a star; u = inconclusive; x = not tested or not shown. The list is not random: actives were taken first. Their share in the collection is about 1.7%. The call rests on the fitted dose curve; in most records, active means well fitted curve in the direction sought with a large enough effect; inconclusive means small, poorly fitted or top-dose-only effect, or another doubt; inactive means no such curve, though single readings can be large; an effect the other way counts as inactive or inconclusive. Potency means the concentration at half of the fitted maximal effect.

SMILES	GLP1R ag	GLP-1R inv ag	GLP1R cytotox
Cc1ccc(CSc2nc(=O)c3c(n2C)NC(=O)CC3c2ccc(OC(C)C)cc2)cc1 (stereo not drawn)	x	14%	2%
O=C(CSc1nc2c([nH]c3ccccc32)c(=O)n1-c1ccccc1)N1CCCc2ccccc21	x	4%	20%
C#CCNC(=O)C[C@@H]1C[C@@]2(C(=O)OC)CCCCC=C2N(Cc2ccc3c(c2)OCO3)C1=O	x	-10%	-1%
CCCCCN(C(=O)CCC(=O)OC(C)C(=O)NC1CCCCC1)c1c(N)n(CCCC)c(=O)[nH]c1=O (stereo not drawn)	1%	7%	19%
CC1(C)CC(NC(=O)N2c3ccccc3Sc3ccccc32)CC(C)(C)N1	1%	5µM*	u
COCCCNc1ccn2nc(-c3ccccc3)cc2n1	-6%	4µM*	-5%
CN(C)C(=O)CSc1cccc2cccnc12	-32%	2.8µM*	2.5µM*
O=C(Nc1ccccc1)N(Cc1ccccc1)Cc1ccccc1	7%	0%	3%
CC(Sc1nc(-c2ccccc2)cc(C(F)(F)F)n1)C(=O)O (stereo not drawn)	3%	-2%	5%
NS(=O)(=O)c1ccc(NC(=O)Nc2ccc(C(F)(F)F)cc2)cc1	5%	5µM*	-12%
Cc1ccc(CNC(=O)c2nc(SCc3ccc(F)cc3)ncc2Cl)cc1	x	4%	21%
COc1ccc(CCNc2oc(COc3ccccc3)nc2C#N)cc1	3%	u	-3%
C/C(=N\NC(=O)c1cc(C)nc2ccccc12)c1ccccn1	-6%	u	3.2µM*
O=C(CN1C2CCCC1CC(NC(=O)C1CCCCC1)C2)Nc1ccccc1C(F)(F)F (stereo not drawn)	11%	u	8%
C(=N\Nc1nc2ccccc2[nH]1)/c1ccc2ncccc2c1	9%	u	u
Nc1c(C(=O)Nc2cccc(F)c2)c2ccccn2c1C(=O)c1ccccc1	x	13%	0%
CCOC(=O)C1CCCN(C(=O)COc2ccc(C(=O)c3ccccc3)cc2)C1 (stereo not drawn)	9%	1.6µM*	-9%
CCCCCCSc1cccc(-c2nc3cc(C)ccn3c2NCc2ccccc2)c1	0%	5µM*	u
O=C1CS(=O)(=O)C2(C(=O)N(Cc3ccccc3)c3ccccc32)N1c1ccccc1 (stereo not drawn)	-6%	15%	-1%
COc1ccc(C(=O)NCC(=O)N/N=C/c2ccc(C)o2)cc1OC	-1%	38%	-29%
CC(C)=CCOc1ccc(/C=C/C(=O)c2ccc(OCC=C(C)C)cc2OCC(=O)O)cc1	2%	x	x
COc1ccccc1C1c2ccc3ccccc3c2Oc2ncn(CCN(C)C)c(=N)c21 (stereo not drawn)	22%	2.8µM*	u
CN(C)C1(CNC(=O)C2CCN(S(=O)(=O)c3cc(Cl)ccc3Cl)CC2)CCCCC1	7%	10µM*	u
Oc1ccc2ccccc2c1N=Nc1ccccn1	u	u	2.5µM*
CCOC(=O)C1(C)CCN1C(=O)c1ccc(Cl)nc1 (stereo not drawn)	3%	6%	6%
SMILES	GLP1R ag	GLP-1R inv ag	GLP1R cytotox
COC(=O)c1c(Oc2ccc(C(C)=O)cc2)nnc(-c2ccccc2)c1-c1ccccc1	x	u	-8%
CCSc1nnc(-c2cnn(-c3ccccc3)c2-n2cccc2)n1C	-13%	-26%	-3%
O=C(N/N=C/c1c(Cl)cccc1Cl)c1n[nH]c2c1CCCC2	-3%	u	-23%
COc1ccnc(CSC(N)=Nc2cccc(C(F)(F)F)c2)c1	12%	11µM*	14%
CC1=C(C(=O)Nc2cccnc2)C(c2ccc(F)cc2)n2nc(SCc3ccccc3F)nc2N1 (stereo not drawn)	0%	3%	-11%
COc1cc(/C=N/Nc2nc(Nc3ccccc3)nc(-n3nc(C)cc3C)n2)cc(OC)c1OC	18%	u	u
O=[N+]([O-])c1ccc(CSc2nnc(Cc3ccccc3)n2-c2ccc(F)cc2)cc1	23%	10µM*	-26%
c1ccc2c(c1)OCC(c1csc3ncnc(N4CCCC4)c13)O2 (stereo not drawn)	-4%	u	-4%
CC(NC(=O)c1cc(S(=O)(=O)N2CCOCC2)ccc1N1CCCC1)c1ccc(Cl)c(Cl)c1 (stereo not drawn)	-4%	u	2%
COc1ccc(C(=O)NCC(=O)OCC(=O)N2CCc3ccccc32)cc1	5%	13%	8%
O=C(Nc1ccc(Cn2cccn2)cc1)c1ccc(COc2cccc(Br)c2)cc1	1%	5µM*	-3%
COCCn1c(C)cc(C(=O)COC(=O)c2cc3c(s2)CCC3)c1C	0%	u	-3%
Cc1nn(C)cc1/C=N/NC(=O)CSc1ccccn1	-2%	5%	-1%
C=C1C(=O)O[C@@H]2[C@H]1CC[C@H](C)[C@]1(O)CCC(=O)[C@@]21C	-7%	8.9µM*	u
CC(NCC(=O)NCC(=O)Nc1ccc(F)cc1)c1cccc(C(F)(F)F)c1 (stereo not drawn)	1%	u	-7%
COc1cc2c3c(cccc3c1)C(=O)N(CCN1CCCC1)C2=O	-8%	4.5µM*	-8%
CC(=O)Nc1ccc(NC(=O)c2ccc(NS(=O)(=O)c3cc(C(C)(C)C)ccc3C)cc2)cc1	3%	-19%	-7%
Fc1ccc(-c2nnc(NC3=NCCCCC3)o2)cc1	-60%	1µM*	0%
O=C1NC[C@@H](Cc2cccc3ccccc23)N(CC2(c3ccccc3)CC2)C1=O	-3%	11µM*	3%
CCC(C(=O)Nc1c(C)cc(C)cc1C)n1c(=O)c(-c2ccccc2NC(C)=O)nc2ccccc21 (stereo not drawn)	x	7%	0%
CCOc1cccc(CC(=O)N2CCc3c([nH]c4ccccc34)C2c2ccccc2)c1OCC (stereo not drawn)	x	u	1%
C#CCNC(=O)C[C@@H]1C[C@@]2(C(=O)OC)CC(C)(C)CC=C2N(Cc2ccco2)C1=O	x	0%	-10%
O=C(CSc1nc2ccccc2s1)N1N=C(c2cccs2)CC1c1ccc(F)cc1 (stereo not drawn)	-7%	4µM*	-2%
O=C(COC(=O)c1cc(=O)[nH]c2ccccc12)Nc1ccc(Cl)cn1	-9%	7%	5%
Fc1cc(Br)ccc1Nc1c2c(nc3nc(-c4cccs4)nn13)CCCC2	x	7%	9%
SMILES	GLP1R ag	GLP-1R inv ag	GLP1R cytotox
COC(=O)c1ccc(C(=O)OC)c(NC(=O)c2ccc(-c3ccccc3)s2)c1	x	7%	2%
CCOC(=O)N/N=C/c1ccccc1OCc1ccc(Cl)cc1	6%	-25%	-4%
CC1(C)CCC[C@]2(C)C(CS(=O)c3ccccc3)=C(C=O)CC[C@@H]12 (stereo partly drawn)	10%	2.8µM*	-13%
CCOC(=O)c1sc(NC(=O)c2nc3ncccn3n2)c(C(=O)OC(C)C)c1C	x	3%	-1%
COc1ccc2cc(-c3nc4ccc(C(=O)O)cc4[nH]3)c(=O)oc2c1	x	-66%	94%
Cc1ccc(C(=O)N2CC(C)SC2=Nc2cccc(S(=O)(=O)N(C)C)c2)cc1 (stereo not drawn)	9%	u	5%
CCc1ccc(-n2nc(C)c3c(C(=O)Nc4ccc(Cl)cc4)cc(C)nc32)cc1	x	-13%	4%
Cc1cccc(CN2C(=O)c3ccccc3Sc3ccc(C(=O)NCCN4CCOCC4)cc32)c1	5%	u	u
CCN(CC(=O)Nc1ccc(NC(C)=O)cc1)C(=O)c1cc(S(=O)(=O)N2CCCCCC2)ccc1OC	6%	5%	-15%
Cn1nc(C(C)(C)C)cc1NC(=O)C1(C)CCN1C(=O)c1ccccc1CCc1ccccc1 (stereo not drawn)	11%	u	-15%
COc1ccc(NC(=O)NCCCN2CCC(Cc3ccccc3)CC2)cc1	-7%	u	-15%
